Most compounds without a hit are left out; they make up all but 4.1% or so of the library.
Sm TGR block – S. mansoni TGR enzyme inhibition; Potency, µM (series often up to 114 µM), inactives show top-dose activity change, negative = inhibition, hits mostly inhibitors; Q962Y6; actives 3% (n = 360,000); purified TGR, DTNB reduction, TNB absorbance 405 nm; further: nearly all actives have a fitted effect of over 60% in size
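Kinetic colorimetric format: TGR-catalysed, NADPH-driven DTNB reduction monitored via TNB absorbance. Enzyme dispensed at 20 nM; compound exposure 15 min at room temperature before reaction start.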
AmpC no deterg – AmpC beta-lactamase inhibition without detergent. P00811. AmpC nitrocefin hydrolysis, absorbance 480 nm, 0.0001% Triton. Potency, µM (doses to about 57.1 µM), without a hit: at the highest dose activity change, negative = inhibition, actives largely listed as inhibitors. actives 0.52% (n = 330,000);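 further: plate controls were no compound for no effect and no enzyme for full effect; nearly all actives have a fitted effect of over 20% in size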
Target sequence (P00811 whole entry, looked up): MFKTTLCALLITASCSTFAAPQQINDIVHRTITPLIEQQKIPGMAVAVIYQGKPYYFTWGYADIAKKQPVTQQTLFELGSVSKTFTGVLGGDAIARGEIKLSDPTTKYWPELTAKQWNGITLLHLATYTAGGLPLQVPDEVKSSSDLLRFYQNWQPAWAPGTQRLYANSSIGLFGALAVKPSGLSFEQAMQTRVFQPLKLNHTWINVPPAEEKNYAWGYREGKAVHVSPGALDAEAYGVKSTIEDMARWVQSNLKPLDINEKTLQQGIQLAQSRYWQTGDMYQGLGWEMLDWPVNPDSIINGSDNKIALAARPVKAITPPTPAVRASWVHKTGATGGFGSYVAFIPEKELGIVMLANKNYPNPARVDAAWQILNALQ
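20 mM phosphate pH 7.0 + 0.01% (detergent screen) or 0.0001% Triton X-100; 5.3 nM AmpC reagent; cpd preinc 15 min RT; nitrocefin (800 uM stock) to start; A480 q20 s × 4 min; Activity was normalised to no-enzyme and no-compound control wells.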
AmpC detergent – blocks E. coli AmpC beta-lactamase in detergent assay. AID 485294. actives 0.041% (n = 370,000). Potency, µM (doses to about 114 µM), inactives show at the highest dose activity change, negative = inhibition, hits mostly inhibitors. P00811. AmpC hydrolysis of nitrocefin, absorbance 480 nm, 0.01% Triton;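 further: 0% = no-compound wells and -100% = no-enzyme wells; nearly all actives have a fitted effect of over 25% in size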
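20 mM phosphate pH 7.0 + 0.01% (detergent screen) or 0.0001% Triton X-100; 5.3 nM AmpC reagent; cpd preinc 15 min RT; nitrocefin (800 uM stock) to start; A480 q20 s × 4 min; Activity was normalised to no-enzyme and no-compound control wells.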
AMA1-RON2 inh – disrupts binding of P. falciparum AMA1 to RON2. actives 0.2% (n = 360,000). AlphaScreen AMA1-biotinylated RON2 peptide binding. Potency, µM (titrated, usually from 58.2 µM), inactives show at the top dose activity change, negative = inhibition, usual class: inhibitors. AID 720542;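 further: 0% = vehicle wells and -100% = peptide control; nearly all actives have a fitted effect of over 45% in size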
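AMA1 (3D7) with his tag at 25 nM final met compounds first, then biotinylated RON2 peptide at 25 nM; detection used donor plus acceptor beads, 10 µg/mL apiece, read by AlphaScreen after 30 min at room temperature.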
FMDV antiviral – blocks foot and mouth disease virus; FMDV antiviral cell-based qHTS; Potency, µM (top dose mostly 57.9 µM), for the others: at the highest dose activity change, negative = inhibition, hits mostly inhibitors; actives 1.2% (n = 410,000); calls by dose curve; tested in HEK293T cells; further: read-out not given here; nearly all actives have a fitted effect of over 45% in size
Numbers without * were called inactive. Unless noted, the call rests on the fitted dose curve; in most records, active means well fitted curve in the direction sought with a large enough effect; inconclusive means small, poorly fitted or top-dose-only effect, or another doubt; inactive means no such curve, though single readings can be large; an effect the other way counts as inactive or inconclusive. Unless noted, on the % scale 0 is the no-effect control and ±100 the full control effect; potency means the concentration at half of the fitted maximal effect.

How did O=C(c1ccc2c(c1)N(Cc1cccc(Cl)c1)C(=O)c1ccccc1S2=O)N1CCN(c2cccc(C(F)(F)F)c2)CC1 (centres undefined) do in these assays?
Sm TGR block: 1%; AmpC detergent: -5%; FMDV antiviral: -15%

How did Cc1ccccc1-n1c(-c2csc(C)c2C)n[nH]c1=S do in these assays?
Sm TGR block: 0%; AmpC no deterg: 22µM*; AmpC detergent: inconclusive; AMA1-RON2 inh: 39%; FMDV antiviral: 22%

How did Cc1ccc(NC(=O)C2C3C=CC(O3)C2C(=O)O)cc1C (centres undefined) do in these assays?
Sm TGR block: -31%; AmpC no deterg: -10%; AmpC detergent: 0%; AMA1-RON2 inh: -1%; FMDV antiviral: 12%

How did O=S(=O)(c1cccnc1)N1CCn2cccc2C1c1ccccc1F (centres undefined) do in these assays?
Sm TGR block: 32µM*; AmpC no deterg: -21%; AmpC detergent: inconclusive; AMA1-RON2 inh: -1%; FMDV antiviral: -23%

Results for Cc1ccccc1Cn1c(=O)n(CCC(=O)NCc2ccco2)c(=O)c2sccc21 ?
Sm TGR block: -1%; AmpC detergent: 20%; FMDV antiviral: 0%

How did Cc1c(NC(=O)c2c(N)sc3c2CCCC3)c(=O)n(-c2ccccc2)n1C do in these assays?
Sm TGR block: 22µM*; AmpC no deterg: 58%; AmpC detergent: 3%; AMA1-RON2 inh: 28%; FMDV antiviral: 12%

How did CC[n+]1c(/C=C2\C=C(C)CC(C)C2)sc2ccccc21 (centres undefined) do in these assays?
Sm TGR block: 40µM*; AmpC no deterg: -5%; AmpC detergent: inconclusive; AMA1-RON2 inh: inconclusive; FMDV antiviral: inconclusive

What do the screens show for `COCCCNC(=O)c1cc2cc(S(=O)(=O)N3CCCCC3)ccc2n1C`?
Sm TGR block: 0%; AmpC detergent: -3%; FMDV antiviral: -16%

What do the screens show for `C=CCNCC#CCOc1ccc(OC)cc1`?
Sm TGR block: inconclusive; AmpC no deterg: -5%; AmpC detergent: -2%; AMA1-RON2 inh: -18%; FMDV antiviral: 9%

What do the screens show for `CN(Cc1ccc(OC(F)F)cc1)C(=O)c1ccc(S(=O)(=O)N(C)c2ccccc2)cc1`?
Sm TGR block: 0%; AmpC no deterg: 35%; AmpC detergent: inconclusive; AMA1-RON2 inh: -2%; FMDV antiviral: inconclusive

Results for C=CCC1(CC=C)CCCN1C(=O)CC1C(=O)NCCN1Cc1cc(OC)cc(OC)c1 (centres undefined) ?
Sm TGR block: 28µM*; AmpC no deterg: 149%; AmpC detergent: 3%; AMA1-RON2 inh: 23%; FMDV antiviral: 7%

What do the screens show for `Nc1c(N(CCO)C(=O)/C=C/c2ccco2)c(=O)[nH]c(=O)n1Cc1ccccc1`?
Sm TGR block: 50µM*; AmpC no deterg: -22%; AmpC detergent: -9%; AMA1-RON2 inh: 0%; FMDV antiviral: -4%

Results for C[C@H]1[C@H](NC(=O)C(=NOC(C)(C)C(=O)O)c2csc(N)n2)C(=O)N1S(=O)(=O)O ?
Sm TGR block: -1%; AmpC no deterg: 5µM*; AmpC detergent: 4µM*; AMA1-RON2 inh: 19%; FMDV antiviral: -14%

What do the screens show for `Cc1cccc(NC(=O)CN2C(=O)CCn3nc(-c4cccn4C)cc32)c1C`?
Sm TGR block: -12%; AmpC detergent: -1%; FMDV antiviral: 50%

How did CC(C)C(NC(=O)/C(=C\c1ccco1)NC(=O)c1ccco1)C(=O)O (centres undefined) do in these assays?
Sm TGR block: inconclusive; AmpC no deterg: -9%; AmpC detergent: -2%; AMA1-RON2 inh: 71%; FMDV antiviral: -10%

How did CC1=C(C)/C(=N\OS(=O)(=O)c2ccc(C)cc2)C=CC1=O do in these assays?
Sm TGR block: 7.9µM*; AmpC no deterg: -28%; AmpC detergent: 0%; AMA1-RON2 inh: inconclusive; FMDV antiviral: 20µM*

What do the screens show for `COc1ccc(COC(=O)C2=C(C)NC(=O)NC2c2ccc(F)cc2)cc1` (centres undefined)?
Sm TGR block: 0%; AmpC no deterg: -2%; AmpC detergent: 2%; AMA1-RON2 inh: -5%; FMDV antiviral: 25µM*

Results for COc1ccc(Oc2c(C(F)(F)F)oc3c(CN4CCCC(C)C4)c(O)ccc3c2=O)cc1 (centres undefined) ?
Sm TGR block: -25%; AmpC detergent: 29%; FMDV antiviral: 0%

What do the screens show for `Cc1ccc(Cl)cc1N1CCN(C(=O)c2ccc3c(c2)N(Cc2ccccc2)CCS3)CC1`?
Sm TGR block: 2%; AmpC detergent: 12%; FMDV antiviral: -25%

How did COc1ccc(Cn2c(C)ccc2C)cc1 do in these assays?
Sm TGR block: 32µM*; AmpC no deterg: -9%; AmpC detergent: inconclusive; AMA1-RON2 inh: -9%; FMDV antiviral: -21%

How did O=C(CN1C(=O)c2ccccc2C1=O)NCc1ccccn1 do in these assays?
Sm TGR block: 0%; AmpC no deterg: -12%; AmpC detergent: inconclusive; AMA1-RON2 inh: 87%; FMDV antiviral: 0%

What do the screens show for `CC(=O)Nc1ccc(S(=O)(=O)N2CCN(CCCOc3ccccc3Cl)CC2)cc1`?
Sm TGR block: -26%; AmpC no deterg: 79%; AmpC detergent: inconclusive; AMA1-RON2 inh: 4%; FMDV antiviral: 12%

Results for COc1ccc(C2=NO[C@@](CC(=O)O)(C(=O)Nc3ccc4c(c3)OCCO4)C2)cc1 ?
Sm TGR block: 22µM*; AmpC no deterg: -20%; AmpC detergent: 4%; AMA1-RON2 inh: -16%; FMDV antiviral: 6%

Results for CCCCOC(=O)/C=C\C(=O)OCCCC ?
Sm TGR block: inconclusive; AmpC no deterg: 1%; AmpC detergent: 3%; AMA1-RON2 inh: -7%; FMDV antiviral: -32%

What do the screens show for `Nc1c(C(=O)NCc2ccco2)c2nc3ccccc3nc2n1CCc1ccccc1`?
Sm TGR block: 20µM*; AmpC no deterg: 20%; AmpC detergent: inconclusive; AMA1-RON2 inh: 57%; FMDV antiviral: -5%

What do the screens show for `O=C(N/N=C/CCc1ccccc1)c1ccc(CN2c3cccc4cccc(c34)S2(=O)=O)cc1`?
Sm TGR block: 4%; AmpC no deterg: -43%; AmpC detergent: -3%; AMA1-RON2 inh: 46%; FMDV antiviral: 40µM*

What do the screens show for `c1ccc(-c2ccc(-c3nccc4ccccc34)[nH]2)cc1`?
Sm TGR block: 23%; AmpC no deterg: -40%; AmpC detergent: -1%

What do the screens show for `COc1ccc(C2=C(Nc3ccc(Br)c(C)c3)c3ccccc3C2=O)cc1`?
Sm TGR block: -6%; AmpC detergent: 19%; FMDV antiviral: 28µM*

How did COc1ccccc1-c1ccc(/C=C2\C=CC(=O)O2)o1 do in these assays?
Sm TGR block: 14µM*; AmpC no deterg: -30%; AmpC detergent: 2%; AMA1-RON2 inh: 38%; FMDV antiviral: -14%

How did Cc1nc2ccc(S(=O)(=O)N(CC(=O)Nc3cccc(F)c3)Cc3ccccc3)cc2s1 do in these assays?
Sm TGR block: 18%; AmpC detergent: -2%; FMDV antiviral: -21%

Screens as filed in PubChem.
